The values below come from paper PMC7819943, “Rice protein-binding microarrays: a tool to detect cis-acting elements near promoter regions in rice”.

In all, about 68,000 sequences were measured (“fluorescence intensity (a.u.)”: median about 9,100, highest 2% from about 16,000 on). What follows is part of a selection rich in the highest values, with near analogues and random picks from the rest.

Chain of OsWRKY34 (Q0JBA9 entry or part of it): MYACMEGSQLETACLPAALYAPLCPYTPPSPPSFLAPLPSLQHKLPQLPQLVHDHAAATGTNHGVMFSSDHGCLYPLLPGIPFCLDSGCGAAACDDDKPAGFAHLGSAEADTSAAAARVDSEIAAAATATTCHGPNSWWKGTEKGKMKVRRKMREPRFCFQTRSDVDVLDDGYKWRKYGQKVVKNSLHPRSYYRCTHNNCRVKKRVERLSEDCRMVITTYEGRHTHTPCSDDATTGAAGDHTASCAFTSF

This experiment addresses OsWRKY34 (Oryza sativa, UniProt Q0JBA9 1-250). As to the kind of experiment: protein-binding microarray (RPBM); PBS, 2% BSA, 51.3 ng/ul salmon testes DNA, 50 uM zinc acetate, 200 nM TF, 25 C, 1 h; high values mean tight binding. The following applies: protein: recombinant; tags: N-terminal polyhistidine and DsRed monomer fusion (pET32a); label: CyDye5-dUTP incorporated in the synthesized complementary strand; 3' TTTTT single-stranded linker to array surface; dsDNA, one strand shown. The procedure, abridged:
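Transcription factors were each fused at the N-terminus to a polyhistidine tag plus DsRed and expressed in E. coli BL21-CodonPlus before Ni–NTA purification. Binding to a double-stranded custom Agilent array was carried out with 200 nM protein at 25 °C for 1 h in PBS, 2% BSA, salmon testes DNA and 50 µM zinc acetate. The binding signal is per-feature fluorescence intensity, in arbitrary units, on an Axon 4000B scanner.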
As for “GTTTGTGTTCTTGGATTGGGTTGGGTTGGGTTGGTGAGGTCGGAGTCACCTAGTGCAG”, the binding signal was 17600 fluorescence intensity (a.u.).

“GTATTTAATTAGCTCCTCGTCTTGTTCTGCTAAGCTACTACGGAGTCACCTAGTGCAG”: the binding signal is 9460 fluorescence intensity (a.u.).

With “CCGCTACAACACTCAACACCATACCACATGTCATCTCCGTCGGAGTCACCTAGTGCAG”, the binding signal was 8060 fluorescence intensity (a.u.).

Regarding “GAGTGCCTATTCAATTGCCTTTTGTTTGTCAACGTTTCTCCGGAGTCACCTAGTGCAG”, the binding signal was 8080 fluorescence intensity (a.u.).

On to “GTTGTTGACTTTTTAAAATTTGTTTGACCATTCATCTTATCGGAGTCACCTAGTGCAG”, for which the binding signal is 23100 fluorescence intensity (a.u.).

As for “TTTTGCTACTCCTTCGTTCTCAGTATCCAAATTTAAATTTCGGAGTCACCTAGTGCAG”, the binding signal is 9900 fluorescence intensity (a.u.).

On to “GCCATGGGGTTGACTCTCTGGGTGTTCTTGGTTTCTTGGCCGGAGTCACCTAGTGCAG”, for which the binding signal is 10500 fluorescence intensity (a.u.).

As for “TTATTATGGTTATATTGTACTAATTCATTGTCCAGGTTTTCGGAGTCACCTAGTGCAG”, the binding signal is 8430 fluorescence intensity (a.u.).

Turning to “CCGTGTTGTCGTTCCTCCAAATTTGTACCGTTTTCCCTCTCGGAGTCACCTAGTGCAG”, the binding signal is 8770 fluorescence intensity (a.u.).

“AAACCTCGCATGCCAATAGTTGGGAACGCCGGGGCGGGGTCGGAGTCACCTAGTGCAG”: the binding signal was 9340 fluorescence intensity (a.u.).

Turning to “GATAGGTTGTGTGTGTGCAGTGTGTGTTTATAAGAGGTGACGGAGTCACCTAGTGCAG”, the binding signal is 10200 fluorescence intensity (a.u.).

Take “TTTACTAAACTCGATCAGTTCTTCCCATATACTCTTGTGACGGAGTCACCTAGTGCAG”: the binding signal was 9070 fluorescence intensity (a.u.).

For the sequence “TGACACCGTTGACTTTTTTGTCTAAAGTTTAACCATTCGTCGGAGTCACCTAGTGCAG”, the binding signal is 32400 fluorescence intensity (a.u.).

As for “TCGTGTTGGTGGTGGTGGTGGTGTGCGGGCGGGCGGGCGCCGGAGTCACCTAGTGCAG”, the binding signal was 33300 fluorescence intensity (a.u.).

For “TGCTGCTGCTGTTGTTCGTGTATTGCTCCATCTGTGCACGCGGAGTCACCTAGTGCAG”, the binding signal was 9920 fluorescence intensity (a.u.).

With “GACACCGTTAACTTTTTAGCATATGTTTGACCGTTCGTCTCGGAGTCACCTAGTGCAG”, the binding signal was 10600 fluorescence intensity (a.u.).

With “AATCTGTTTTTTGCTTTTTTGCCCTTTTCACGGTTTTTCCCGGAGTCACCTAGTGCAG”, the binding signal was 10800 fluorescence intensity (a.u.).

Consider “TAGTGTTGGTTTGATTTTTATATCACTAGAGATGAACTAACGGAGTCACCTAGTGCAG”, for which the binding signal was 8560 fluorescence intensity (a.u.).

Consider “ATATGTCAAGTTTGGTGGATATAGTTGTTTGGCCTTTTACCGGAGTCACCTAGTGCAG”, for which the binding signal is 11700 fluorescence intensity (a.u.).

On to “ATATGGCATTGTTTCTGTGTTATTCAGGCGCACCTTTAAACGGAGTCACCTAGTGCAG”, for which the binding signal was 10100 fluorescence intensity (a.u.).

For “CGAGGAGCGGGGTGGGGTCGGAGGCGGGGAGGGAGGACGCCGGAGTCACCTAGTGCAG”, the binding signal was 16100 fluorescence intensity (a.u.).

Consider “CCGGCAAAAGTCTCTCCATCTTGTCATCGTCTTCTCCAGCCGGAGTCACCTAGTGCAG”, for which the binding signal was 8410 fluorescence intensity (a.u.).

As to “GTGTCCTTTTCTTTTTTTTCTTCTTTTCTTTTTCTTTTTCCGGAGTCACCTAGTGCAG”, the binding signal is 9510 fluorescence intensity (a.u.).

Consider “TCTCTTTCTCTCGCTTTCTTTTTGCATAGTTTTCTTCATGCGGAGTCACCTAGTGCAG”, for which the binding signal is 8700 fluorescence intensity (a.u.).

With “AATATTTTTTTGAGGTTTTTTGTTGCGTTTAAAATTCAAACGGAGTCACCTAGTGCAG”, the binding signal is 8110 fluorescence intensity (a.u.).

On to “GGAATATTCTCACATCTCAGCCATCCATTTTCCATCTCAACGGAGTCACCTAGTGCAG”, for which the binding signal is 9090 fluorescence intensity (a.u.).

As for “AATCACCATCATCGCTGTTTGGGAGGGTCTGCCTGGCTTACGGAGTCACCTAGTGCAG”, the binding signal was 13100 fluorescence intensity (a.u.).

For “TTAGTATAGCTGTATTCTTCCCAACTTCCTATTTTCCTCTCGGAGTCACCTAGTGCAG”, the binding signal is 8540 fluorescence intensity (a.u.).

In the case of “GTCCGCATCCAATTCCCGGGCCATTCGAAATCCCCAACACCGGAGTCACCTAGTGCAG”, the binding signal is 10200 fluorescence intensity (a.u.).

As to “AATTTGTGTGTAATTTTTTAGGATTTGTGATGTATTTGATCGGAGTCACCTAGTGCAG”, the binding signal was 9210 fluorescence intensity (a.u.).

“TTTCTCACATGTTTGACCATTCGTCTTATTCAAAAATTTTCGGAGTCACCTAGTGCAG”: the binding signal is 12800 fluorescence intensity (a.u.).

“GGGATTGGATTGGGTTGGGTTGGATTGGAGAGAGAGAATGCGGAGTCACCTAGTGCAG”: the binding signal is 31400 fluorescence intensity (a.u.).

With “AATTCCGGCCCAATAGTCACTTGTGTTGGCCACTTCGCCTCGGAGTCACCTAGTGCAG”, the binding signal was 9010 fluorescence intensity (a.u.).

Regarding “GTCATCTTTGTTTGAGTCGGTTTTTAATTTTGTTTGCTTTCGGAGTCACCTAGTGCAG”, the binding signal was 17700 fluorescence intensity (a.u.).

As for “CTGTCTTCACCGTGCCGCTCCTTTCCTTCCATTTCATCTCCGGAGTCACCTAGTGCAG”, the binding signal is 8440 fluorescence intensity (a.u.).

“CACCCAAACCAAATCAAATCCGTCCATCCATTCGCCTCTACGGAGTCACCTAGTGCAG”: the binding signal is 8960 fluorescence intensity (a.u.).

As for “TTTTTCTTGTGCTCTATCCATCCATGCCATGCCATTCATCCGGAGTCACCTAGTGCAG”, the binding signal is 10200 fluorescence intensity (a.u.).

“GCTGTGGTCATGGACAGGGGACGGGCTGGGGTCGTCGCGCCGGAGTCACCTAGTGCAG”: the binding signal is 8090 fluorescence intensity (a.u.).

In the case of “TCCGCTTCTGCTATCTCTCGTCACTCTTCAGTCTTCACCTCGGAGTCACCTAGTGCAG”, the binding signal was 8050 fluorescence intensity (a.u.).

On to “TACTTCCTTTGTCCCTAAATATTTGATGCCGTTGACTTTTCGGAGTCACCTAGTGCAG”, for which the binding signal is 23900 fluorescence intensity (a.u.).

“CGTTCCTTGGTATTCTCCCTCGTGGTGTAAATGTACGTATCGGAGTCACCTAGTGCAG”: the binding signal is 9740 fluorescence intensity (a.u.).

On to “GCTGTGGGTAGGCCGGCGCCGCCGGCCGACGGGTGGGGAGCGGAGTCACCTAGTGCAG”, for which the binding signal was 8420 fluorescence intensity (a.u.).
